Measurements from ChEMBL document CHEMBL4513216, “Probing the Open Global Health Chemical Diversity Library for Multistage-Active Starting Points for Next-Generation Antimalarials” (ACS Infect Dis, 2020).
The campaign covered roughly 69,000 compounds. About 8,600 (12%) showed an effect of 50% or more. The full list was thinned out, with strong results kept by preference.

Tested on: Plasmodium berghei
Experiment: Screen against P. berghei liver stage (PbLuc), transformed with Luciferase, at 10uM
Format: functional, HepG2
Settings: tested at 10 uM

SMILES | INHIBITION
O=C(NCC1CCC1)c1ccnc(-n2ccnc2)c1 | -13.6%
COCCN1CC=C(c2cccc(OC)c2)CC1 | -6.72%
Cc1cc(C(=O)N2CCC(O)(Cn3ccc4ccncc43)CC2)on1 | 12.8%
CC1CCN(C(=O)CSCc2nc(C3CC3)no2)CC1 | -42.2%
O=C(NCCCn1cccn1)c1nnc2ccccc2n1 | 37.9%
Cc1nn(C)c(C)c1S(=O)(=O)NCCn1ccc(-c2cccs2)n1 | 63.1%
CN(CC(=O)Nc1nc2c(s1)CCC2)C(=O)c1cccs1 | -8.51%
Cc1noc([C@H]2C[C@H]3OCC[C@H]3N(C3CCC3)C2)n1 | 92%
CN(CCCOc1ccccc1)C(=O)c1csc(-c2nnc[nH]2)n1 | 53.9%
CO[C@@H]1CCN(c2ncc(F)cn2)[C@@H]2CN(Cc3cccnc3)C[C@@H]21 | 31.4%
CC(C)(C)n1ncc2c1CCCC2NCc1ccc2c(c1)OCCO2 (stereo unspecified) | 93.1%
Cc1cc(NC(=O)NCCC(=O)N2CCCc3ccccc32)no1 | 16.1%
CCc1cc(N(C)Cc2ccnc(C)c2)n2nc(C)c(C)c2n1 | 73.5%
CCn1cc(-n2cc3nc(N4CCC(C)CC4)[nH]cc-3c2=O)cn1 | -85.9%
Cc1nccn1-c1ccc(NS(=O)(=O)c2cnn(C)c2)cn1 | 4.95%
CN(C)c1nccc(C2CCN(c3ncccn3)CC2)n1 | 76.8%
O=C(NCCNc1ccc(C(F)(F)F)cn1)c1ccc(F)cc1Cl | 3.73%
Cn1cc(-c2nc(CN3CCCCC3Cn3cncn3)cs2)cn1 (stereo unspecified) | -91.6%
Cc1nn(C)c(C)c1S(=O)(=O)NCC1(C(N)=O)CCOCC1 | 74.5%
Cc1csc(CN(C)C(=O)c2cccc(CCC(C)(C)O)c2)n1 | 34.9%
O=C(Cc1ccccc1)N1CCOC(c2nc(-c3ncccn3)no2)C1 (stereo unspecified) | -20.2%
CC(C)CN1CCc2[nH]nc(C(=O)N3CCCC3)c2C1 | 45.7%
C/C=C(\C)CN1C[C@@H](NC(=O)c2ccc(F)c(F)c2)C[C@H]1C(=O)NCC | 52%
Cc1cc(NC(=O)CN2CCn3c(C)nnc3C2)no1 | 45.1%

SMILES | INHIBITION
Cc1cc(NC(C)Cn2cccn2)n2nccc2n1 (stereo unspecified) | 33%
CCc1nsc(N2CCCN(C(=O)COc3ccccc3)CC2)n1 | 53.8%
O=S(=O)(C1CC1)N1CCC2(CN(c3ncccn3)C2)C1 | 54.8%
O=C(NCC1CCN(c2ccncc2)CC1)C(O)c1ccccc1 (stereo unspecified) | 36.4%
CN(Cc1ccc2c(c1)OCO2)Cc1nc2c(cnn2C)c(=O)[nH]1 | 13.9%
CCO[C@@H]1CO[C@@]2(CCCN(S(=O)(=O)c3cccnc3)C2)C1 | 30.7%
CCn1ccnc1-c1nccn1-c1ccccc1CN1CCOCC1 | 58.3%
Cc1c(-c2ccccc2)ncn1CC(c1cccnc1)N1CCOCC1 (stereo unspecified) | 37.2%
O=C(COCc1ccccc1Cl)N1CCN(c2ccc(Br)cn2)CC1 | 60.3%
CSCC[C@H]1CN2CCC[C@H]2CN1Cc1cn(C)nc1C | 5.11%
Cc1nn(CC(=O)Nc2ccon2)cc1Br | 20.1%
Cc1occc1CNC(=O)N1CCC(Cc2cnn(C)c2)C1 (stereo unspecified) | -24.15%
CCc1ncc(C(=O)NC(C)(C)C(=O)OC)s1 | 40.6%
CC(C)CNC(=O)[C@H]1C[C@H]2CN(C(=O)NCC3CCCCC3)C[C@@H]1O2 | -41.9%
COc1ccc(C(=O)NCCCNc2ccc(C(F)(F)F)cn2)cc1 | 34.15%
COCc1nc(N(C)C)ncc1C(=O)Nc1ccc(Cl)cc1 | -18.8%
O=C(CN1CCC(Nc2ncccn2)CC1)Nc1ccccc1 | 66.1%
Cc1nc(C)c2c(n1)CCN(Cc1nccn1C)CC2 | 45.7%
O=C(CC1CC1)N1CCO[C@H]2[C@H](OCCCn3cccn3)CC[C@@H]21 | 55%
Cc1cnn(CCNc2nc(C)cc(N(C)C)n2)c1 | 21.5%
NC(=O)C1CCCN1Cc1nccn1CC(F)(F)F (stereo unspecified) | 30.9%
Cc1nc2n(n1)CC(NCCC(=O)Nc1cc(C)on1)CC2 (stereo unspecified) | -3.2%
COCC(=O)N1CCC2(COCc3cnc(-c4ccccc4)nc32)C1 (stereo unspecified) | -22.4%
COCCO[C@H]1CCN(c2cc(OC)ncn2)[C@H]1Cc1cccnc1 | 82.8%

SMILES | INHIBITION
CC(Sc1n[nH]c(-c2ccc3c(c2)CCC3)n1)C(N)=O (stereo unspecified) | -56.1%
COc1ccccc1CC(=O)NC1CCCc2cn[nH]c21 (stereo unspecified) | 8.31%
CC(C)CCN1CCC2(CC1)CN(C(=O)c1cnccn1)CCO2 | -12.6%
Cc1ccc2c(c1)cc(CN1CC[C@](C)(O)[C@H](C)C1)n2C | 42.1%
CC(O)CN1CCN(C(=O)CCOC(C)C)CC1 (stereo unspecified) | 8.05%
CCc1ccccc1CNC(=O)CCc1cnn(C)c1 | 16.6%
O=C(Cc1ccc2c(c1)OCCCO2)Nc1nnn[nH]1 | -5.38%
O=C(NCC1CC1)[C@@H]1C[C@@H]2CCN(Cc3ccccc3)C[C@H]2O1 | 0.618%
O=C(CCN1C(=O)CCC1=O)Nc1cnn(-c2ccccc2Cl)c1 | 28.5%
O=C(CC1CC1)NC1CCc2c(ccc(=O)n2CC2CC2)C1 (stereo unspecified) | -5.63%
CCn1cc(NC(=O)NCCN2CCCCCC2=O)cn1 | 7.24%
O=C(O)c1cc(-c2cccs2)nc2c(Cl)cnn12 | 47.1%
c1ccc(CN2CCc3ncnc(N4CCCC4)c3CC2)nc1 | 46.7%
COc1ncc(-c2c(C#N)c(N)nc3c2CCc2[nH]ccc2-3)cn1 | 39.05%
COc1ccc(NC(=O)c2cnc(N(C)C3CCCCC3)nc2N)cc1 | 35.7%
COC1CN(C(=O)CC(C)C)CCC(=O)N(C)c2ccccc21 (stereo unspecified) | 1.8%
COCCN1C[C@@H]2CC[C@H]1CN(CC(=O)Nc1ccn(C)n1)C2 | 21.2%
Cc1nn(C)c(C)c1CN(Cc1cccn1-c1ncccn1)C(C)C | -30.5%
Cc1cc(=O)n(CCNS(=O)(=O)c2ccc(F)c(Cl)c2)cn1 | 29.7%
CCC(CN1CCCC1)NC(=O)Cc1c(C)[nH]c2c(C)cc(C)cc12 (stereo unspecified) | 41.2%
NC(=O)CCn1cc(CNCCCc2ccncc2)c2ccccc21 | -71.1%
O=C(NCc1cccnc1)NCC(O)c1ccccc1C(F)(F)F (stereo unspecified) | 16.8%
Cn1cc(N2CCC3(CCN(Cc4nccs4)C3)C2=O)cn1 (stereo unspecified) | 26.2%
